Key:
Conditions in all cases: concentration: 1 μM,replicates: in singlicate; n = 1
CLK2 = system: CLK2
CLK3 = system: CLK3
CLK4 = system: CLK4
CSF1R-autoinhibited = system: CSF1R-autoinhibited
CSF1R = system: CSF1R
CSK = system: CSK
CSNK1A1L = system: CSNK1A1L
CSNK1D = system: CSNK1D
CSNK1E = system: CSNK1E
CSNK1G1 = system: CSNK1G1
CSNK1G2 = system: CSNK1G2
CSNK1G3 = system: CSNK1G3
CSNK2A1 = system: CSNK2A1
CSNK2A2 = system: CSNK2A2
CTK = system: T1, CTK
T1 construct: gene MATK

DAPK1 = system: DAPK1
DAPK2 = system: DAPK2
DAPK3 = system: DAPK3
DCAMKL1 = system: T2, DCAMKL1
T2 construct: gene DCLK1

CSNK1A1 = system: CSNK1A1
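Further: KINOMEscan kinase panel screen.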

Row | Structure (SMILES) | %Inh (CLK2) | %Inh (CLK3) | %Inh (CLK4) | %Inh (CSF1R-autoinhibited) | %Inh (CSF1R) | %Inh (CSK) | %Inh (CSNK1A1L) | %Inh (CSNK1D) | %Inh (CSNK1E) | %Inh (CSNK1G1) | %Inh (CSNK1G2) | %Inh (CSNK1G3) | %Inh (CSNK2A1) | %Inh (CSNK2A2) | %Inh (CTK) | %Inh (DAPK1) | %Inh (DAPK2) | %Inh (DAPK3) | %Inh (DCAMKL1) | %Inh (CSNK1A1)
1 | Cc1ccc2c(-c3ccncc3)c(-c3ccc(F)cc3)nn2c1.Cl [GW461484] | 0% | 0% | 0% | 8% | 0% | 0% | 39% | 96.9% | 99.5% | 30% | 27% | 27% | 0% | 0% | 0% | 0% | 7% | 5% | 0% | 
2 | CCN(CC)CCCCNc1ncc2cc(-c3c(Cl)cccc3Cl)c(NC(=O)NC(C)(C)C)nc2n1 | 0% | 0% | 0% | 85% | 99.2% | 90.5% | 0% | 14% | 61% | 10% | 0% | 0% | 1% | 12% | 15% | 0% | 0% | 0% | 11% | 30%
3 | Cl.Cl.Nc1nc(-c2ccc3c(N)n[nH]c3c2)cc(N2CCCC(NC(=O)c3ccccc3)C2)n1 (centres unmarked) [GSK2286775] | 15% | 14% | 0% | 0% | 15% | 5% | 4% | 0% | 24% | 0% | 0% | 21% | 0% | 6% | 6% | 28% | 0% | 13% | 15% | 0%
4 | Cl.Cl.NC[C@H](CC1CCCCC1)NC(=O)c1cc(Br)c(-c2ccnc3[nH]ccc23)s1 [GSK1581427] | 71% | 57% | 69% | 0% | 48% | 0% | 42% | 86% | 85% | 6% | 26% | 40% | 55% | 0% | 0% | 71% | 12% | 19% | 16% | 53%
5 | NC(=O)c1cc(-c2ccccc2)cc2c(C3CCNCC3)c[nH]c12 [GSK301362] | 3% | 14% | 25% | 0% | 53% | 0% | 20% | 50% | 72% | 3% | 0% | 19% | 31% | 20% | 4% | 23% | 9% | 40% | 14% | 0%
6 | Cc1ccc(-n2nc(C(C)(C)C)cc2NC(=O)Nc2ccc(OCCN3CCOCC3)c3ccccc23)cc1 [GW839464] | 9% | 5% | 0% |  |  | 3% | 7% | 1% | 10% | 1% | 0% | 19% | 0% | 4% | 0% | 4% | 1% | 20% | 21% | 0%
7 | Cc1cc2cn[nH]c2cc1-c1cccc2c(N)c(C(N)=O)nnc12 | 11% | 15% | 0% | 0% | 6% | 98.3% | 35% | 22% | 30% | 12% | 13% | 12% | 19% | 5% | 80% | 9% | 3% | 32% | 71% | 34%
8 | Cl.Oc1cc(-c2nc(-c3ccccc3)[nH]c2-c2ccncc2)ccc1Cl [SB-386023] | 0% | 24% | 11% | 0% | 2% | 1% | 25% | 71% | 77% | 0% | 0% | 16% | 11% | 30% | 38% | 0% | 0% | 0% | 34% | 41%
9 | CCN(CC)CCOc1ccc(Nc2ncc3cc(-c4c(Cl)cccc4Cl)c(=O)n(C)c3n2)cc1 [SB-601273] | 10% | 0% | 0% | 100% | 99.9% | 98.4% | 3% | 39% | 60% | 38% | 0% | 12% | 6% | 9% | 27% | 12% | 0% | 10% | 24% | 13%
10 | COc1ccc(C[C@@H](CN)NC(=O)c2cc(Br)c(-c3ccnc4[nH]ccc34)s2)cc1.Cl.Cl [GSK1389063] | 91.4% | 77% | 95.2% | 0% | 56% | 0% | 81% | 90% | 95.9% | 33% | 79% | 73% | 57% | 64% | 2% | 26% | 13% | 18% | 64% | 88%
11 | CC(C)N1C(=O)Cc2cc(Nc3ncc(C(F)(F)F)c(NCc4cccc(S(C)(=O)=O)c4)n3)ccc21 | 34% | 0% | 38% | 0% | 8% | 14% | 2% | 0% | 0% | 0% | 19% | 0% | 55% | 82% | 64% | 22% | 20% | 20% | 30% | 0%
12 | C[C@@H](Oc1cc(-c2cnn(C3CCNCC3)c2)cnc1N)c1c(Cl)ccc(F)c1Cl | 9% | 1% | 0% | 82% | 93.8% | 24% | 0% | 14% | 6% | 8% | 0% | 0% | 18% | 0% | 13% | 10% | 1% | 15% | 88% | 38%
13 | Nc1nc(Nc2ccccc2)cc(-c2ccc3c(N)n[nH]c3c2)n1 [GSK2225749] | 40% | 0% | 80% | 0% | 0% | 0% | 10% | 15% | 0% | 2% | 0% | 13% | 34% | 24% | 0% | 34% | 49% | 62% | 12% | 21%
14 | Cc1cc(C(=O)Nc2ccc(Oc3ccc4nc(NC(=O)C5CC5)cn4n3)cc2)nn1-c1ccccc1 | 1% | 0% | 0% | 0% | 100% | 15% | 0% | 0% | 1% | 6% | 0% | 0% | 0% | 0% | 0% | 0% | 0% | 10% | 12% | 43%
15 | CNC(=O)c1ccccc1Sc1ccc2c(/C=C/c3ccccn3)n[nH]c2c1 |  | 0% | 0% | 86% | 99.9% | 3% | 10% | 10% | 0% | 0% | 18% | 0% | 0% | 0% | 8% | 0% | 0% | 0% | 31% | 23%
16 | CC(C)Nc1cc(-c2ccc3c(N)n[nH]c3c2)nc(N)n1 [GSK2221681] | 44% | 23% | 63% | 0% | 4% | 0% | 5% | 34% | 22% | 0% | 2% | 19% | 13% | 28% | 0% | 30% | 42% | 51% | 7% | 18%
17 | CN(C)CCOc1ccc(-c2cc(-c3c[nH]nc3-c3ccccn3)ccn2)cc1 [GW835314] | 0% | 5% | 18% | 0% | 6% | 88% | 3% | 25% | 31% | 14% | 9% | 65% | 0% | 3% | 48% | 13% | 0% | 0% | 0% | 11%
18 | C=CC(=O)Nc1cc2c(Nc3ccc(F)c(Cl)c3)ncnc2cc1OCCCN1CCOCC1 [GW781483] | 0% | 0% | 4% | 35% | 13% | 5% | 22% | 0% | 26% | 0% | 1% | 99.8% | 27% | 16% | 4% | 0% | 0% | 0% | 15% | 0%
19 | O=C(NCCCN1CCOC1=O)c1cnc(NCc2cc(Cl)ccc2Cl)nc1NC1CCCC1 | 1% | 0% | 4% | 12% | 32% | 12% | 5% | 12% | 76% | 0% | 3% | 0% | 16% | 23% | 0% | 3% | 7% | 12% | 28% | 34%
20 | C[C@@H]1CCN(C(=O)CC#N)C[C@@H]1N(C)c1ncnc2[nH]ccc12 | 4% | 0% | 0% | 0% | 3% | 0% | 0% |  | 0% | 15% | 0% | 0% | 0% | 0% | 0% | 10% | 0% | 4% | 0% | 21%
21 | Cc1n[nH]c2ccc(-c3cc(OC[C@@H](N)Cc4ccccc4)cnc3-c3ccoc3)cc12.O=C(O)C(F)(F)F.O=C(O)C(F)(F)F [GSK507358] | 54% | 23% | 60% | 0% | 17% | 0% | 94.4% | 98% | 99.9% | 71% | 90.6% | 91.7% | 10% | 8% | 0% | 0% | 0% | 13% | 0% | 
22 | C[C@H]1Oc2cc(cnc2N)-c2c(nn(C)c2C#N)CN(C)C(=O)c2ccc(F)cc21 | 4% | 0% | 22% | 0% | 15% | 0% | 20% | 35% | 0% | 0% | 27% | 10% | 0% | 0% | 0% | 0% | 83% | 16% | 88% | 0%
23 | O=C(NCCNc1ccnc(NCc2ccc(F)cc2)n1)c1cc2ccccc2s1 [GSK1379944] | 0% | 19% | 22% | 0% | 9% | 68% | 25% | 72% | 26% | 32% | 98.8% | 9% | 0% | 66% | 0% | 0% | 0% | 81% | 1% | 0%
24 | CCn1c(-c2nonc2N)nc2c(C#CC(C)(C)O)nc(OCCN)cc21.Cl.Cl [GSK902056] | 7% | 27% | 20% | 0% | 11% | 0% | 18% | 0% | 41% | 0% | 0% | 12% | 0% | 46% | 0% | 0% | 0% | 21% | 0% | 0%
25 | Cl.Cl.NC[C@H](Cc1ccc(C(F)(F)F)cc1)NC(=O)c1cc(Br)c(-c2ccnc3[nH]ccc23)s1 [GSK1487252] | 39% | 22% | 57% | 3% | 0% | 0% | 16% | 55% | 54% | 0% | 8% | 24% | 0% | 14% | 0% | 0% | 0% | 6% | 17% | 27%
26 | CN(C)CC(O)COc1ccc(Nc2nccc(-c3cnn4nc(N5CCOCC5)ccc34)n2)cc1 (centres unmarked) [GW767488] | 96.6% | 11% | 88% | 15% | 32% | 24% | 15% | 41% | 29% | 16% | 50% | 10% | 97.1% | 98.7% | 1% | 59% | 46% | 68% | 72% | 92.2%
27 | Cc1occc1-c1nc(N)c(OC[C@@H](N)Cc2c[nH]c3ccccc23)cc1-c1cc2c(C)n[nH]c2cn1 [GSK1660450] | 97.5% | 80% | 97.6% | 0% | 18% | 0% | 71% | 96.6% | 99.7% | 79% | 74% | 83% | 76% | 48% | 11% | 64% | 69% | 59% | 24% | 

Source: article PMC5540273 (PLoS ONE, 2017)
